15 compounds from PubChem BioAssay (NCATS) can be followed below.

Assay [1] can be described thus: qHTS drug screen for cell cycle checkpoint inhibitors in PARPi-resistant BRCA-mutant ovarian cancer cell lines. (AID 1963452; calls by dose curve). The conditions noted are these: PEO1/OlaR viability, CellTiter-Glo luminescence, 96 h, stronger effect = lower value. A digest of the protocol:
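PEO1, PEO4 and PEO1/OlaR ovarian cancer cells, 600 per well, exposed 96 h at 37C to a dilution series. Viability read by CellTiter-Glo luminescence, normalized to DMSO and empty wells; activity summarized as Z-AUC.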
For orientation: Quantitative high-throughput screening tests each substance at several concentrations.

The nature of assay [2]: qHTS profiling for inhibitors of Plasmodium falciparum proliferation (AID 504749).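 For activity, negative = inhibition: 0% = DMSO vehicle and full inhibition = artemisinin control.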 Note: nearly all actives have a fitted effect of over 60% in size. Note: potency is the fitted concentration of half-maximal effect. The conditions noted are these: P. falciparum in erythrocytes, SYBR Green DNA, 72 h. A digest of the protocol: (§1)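 Readout was DNA-dye fluorescence from lysed cultures, ex 485/em 535 nm. Parasitized red cells had grown 72 h with compound; data scaled between 0.29 uM artemisinin and DMSO wells and corrected using vehicle-only plates.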

Assay [3] relates to 3D7. The assay is described as above. The conditions noted are these: P. falciparum in erythrocytes, SYBR Green DNA, 72 h; series mostly up to 28.7 µM. A digest of the protocol:
as §1

For assay [4], the system named is 7G8. The assay is described as above. The conditions noted are these: P. falciparum in erythrocytes, SYBR Green DNA, 72 h; series mostly up to 28.7 µM. A digest of the protocol: as §1
For assay [5], the system named is AA1029. Described as above. The note with it: P. falciparum in erythrocytes, SYBR Green DNA, 72 h; series mostly up to 28.7 µM. The method in brief: as §1
Assay [6] relates to AS120. Described as above. The conditions noted are these: P. falciparum in erythrocytes, SYBR Green DNA, 72 h; series mostly up to 28.7 µM. The method in brief: as §1
Assay [7] deals with ATS189. The assay is described as above. The note with it: P. falciparum in erythrocytes, SYBR Green DNA, 72 h; series mostly up to 28.7 µM. The method in brief:
as §1

The nature of assay [8]: qHTS for identification of novel therapeutic agents for treatment of microphthalmiaassociated transcription factor (MiT) renal cell carcinoma (RCC) (AID 1963991; calls by dose curve; note: potency is the fitted concentration of half-maximal effect;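 for z-score: curves scaled with 100% = DMSO viability and 0% = empty wells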). The note with it: CellTiter-Glo, 48 h; for z-score: stronger effect = lower value. The method in brief: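 UOK109/UOK124/UOK145 (TFE3 fusions, three partners); 500 cells/well; MIPE v4.0, 1912 cpds, 11 conc.; 48 h, 37 C; CellTiter-Glo, 15 min RT; lum. Norm.: DMSO 100%, empty 0%.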

Where [9] appears, read: measured here: PEO1 parental Z-AUC.
[10] abbreviates: at 28.7 µM (top of the series), parasite line A.
Where [11] appears, read: at 28.7 µM (top of the series), parasite line B.

SMILES strings stand for the structures. Records with an inconclusive call do not appear. Calls of active or inactive are those of the source. Unless noted, calls come from the whole dose curve; as a rule, active = well fitted inhibition curve with a large enough effect; inconclusive = small, poorly fitted or top-dose-only effect; inactive = flat fitted curve, though single readings scatter.

In the case of `C[C@@H]1O[C@@H](O[C@@H]2C=C3CC[C@@H]4[C@H](CC[C@]5(C)[C@@H](c6ccc(=O)oc6)CC[C@]45O)[C@@]3(C)CC2)[C@H](O)[C@H](O)[C@H]1O`, the figures for the Z-AUC in assay [1], in assay [1] (setting [9]) and in assay [1] (measured here: PEO4 Z-AUC) were -2.1 (inactive), -2.52 and -2.14, respectively.
Regarding `C[C@]12CC[C@H]3[C@@H](CC=C4C[C@@H](O)CC[C@@]43C)[C@@H]1CC[C@@H]2O`, the activity, negative = inhibition in assay [2] (setting [10]) was 1.98% (inactive); in assay [2] (setting [11]), 6.49% (inactive). Also, the Potency entry in assay [3], in assay [4], in assay [5], in assay [6] and in assay [7] was “inactive” in each case.
Take `NCc1cccnc1`: the activity, negative = inhibition in assay [2] (setting [10]) was -9.24% (inactive); in assay [2] (setting [11]), -2.31% (inactive). Further, the Potency result in assay [3], in assay [4], in assay [5], in assay [6] and in assay [7] was “inactive” each time.
Regarding `COC(=O)C1=CCCN(C)C1`, the activity, negative = inhibition in assay [2] (setting [10]) was 0.472% (inactive); in assay [2] (setting [11]), 19.4% (inactive). In addition, the Potency entry in assay [3], in assay [4], in assay [5], in assay [6] and in assay [7] was “inactive” throughout.
As for `O=c1n(Cl)c(=O)n(Cl)c(=O)n1Cl`, the activity, negative = inhibition is 0.0387% (inactive) in assay [2] (setting [10]) and 2.68% (inactive) in assay [2] (setting [11]). For the same compound, the Potency result in assay [3], in assay [4], in assay [5], in assay [6] and in assay [7] was “inactive” in each case.
As for `C[C@@H]1C[C@@H]([C@H](O)CC2CC(=O)NC(=O)C2)C(=O)[C@@H](C)C1`, the Z-AUC was 0.13 (inactive) in assay [1], -0.0615 in assay [1] (setting [9]) and 0.0418 in assay [1] (measured here: PEO4 Z-AUC). Besides, the Potency in assay [8] (TFE3-RCC UOK109 viability) is 46.9 nM (active). The z-score in assay [8] (TFE3-RCC UOK109 viability, measured here: UOK109 Z-AUC) is -2.25; in assay [8] (TFE3-RCC viability, measured here: UOK124 Z-AUC) it was -1.12; in assay [8] (TFE3-RCC viability, measured here: UOK145 Z-AUC), -1.24.
With `CCOC(=O)NC(O)C(Cl)(Cl)Cl` (centres undefined), the activity, negative = inhibition in assay [2] (setting [10]) is 5.94% (inactive); in assay [2] (setting [11]) it was 0.346% (inactive). The Potency result in assay [3], in assay [4], in assay [5], in assay [6] and in assay [7] was “inactive” each time.
Regarding `CCCCCCCCC(=O)NCc1ccc(O)c(OC)c1`, the values for the activity, negative = inhibition in assay [2] (setting [10]) and in assay [2] (setting [11]) were -0.439% (inactive) and 7.79% (inactive), respectively. Also, the Potency entry in assay [3], in assay [4], in assay [5], in assay [6] and in assay [7] was “inactive” throughout.
With `COc1ccc(CN2CCNCC2)c(OC)c1OC`, the activity, negative = inhibition in assay [2] (at 12.8 µM (top of the series), parasite line A) was 8.69% (inactive); in assay [2] (at 12.8 µM (top of the series), parasite line B), 4.48% (inactive). The Potency entry in assay [3], in assay [4], in assay [5], in assay [6] and in assay [7] was “inactive” throughout.
Turning to `C[N+](C)(C)CCOC(=O)C(O)(c1ccccc1)c1ccccc1`, the activity, negative = inhibition was 12.8% (inactive) in assay [2] (setting [10]) and 7.74% (inactive) in assay [2] (setting [11]). The Potency entry in assay [3], in assay [4], in assay [5], in assay [6] and in assay [7] was “inactive” throughout.
As for `CCN(CC)C(C)C(=O)c1ccccc1` (centres undefined), the values for the activity, negative = inhibition in assay [2] (setting [10]) and in assay [2] (setting [11]) were -2.34% (inactive) and 12.3% (inactive), respectively. Also, the Potency result in assay [3], in assay [4], in assay [5], in assay [6] and in assay [7] was “inactive” in each case.
As for `CC(Cc1ccccc1)NCc1ccccc1Cl` (centres undefined), the activity, negative = inhibition was -0.799% (inactive) in assay [2] (setting [10]) and -0.104% (inactive) in assay [2] (setting [11]). The Potency entry in assay [3] was “inactive”. The Potency in assay [4] is 11200 nM (active).
For `Clc1ccc(CO/N=C(\Cn2ccnc2)c2ccc(Cl)cc2Cl)c(Cl)c1`, the Potency in assay [2] (parasite line A) is 3550 nM (active); in assay [2] (parasite line B), 2820 nM (active); in assay [3], 2820 nM (active); in assay [4] it was 1120 nM (active); in assay [5] it was 5010 nM (active); in assay [6], 2240 nM (active). In assay [7], the Potency was 3980 nM (active).
Take `CN(C)C(=S)SSC(=S)N(C)C`: the Potency in assay [2] (parasite line A) is 2510 nM (active); in assay [2] (parasite line B) it was 3160 nM (active); in assay [3] it was 1580 nM (active); in assay [4], 1120 nM (active); in assay [5], 2240 nM (active); in assay [6], 3550 nM (active). The Potency in assay [7] was 4470 nM (active).
As for `C#C[C@]1(O)C=C[C@H]2[C@@H]3CCC4=CC(=O)CC[C@@H]4[C@H]3CC[C@@]21CC`, the values for the Z-AUC in assay [1], in assay [1] (setting [9]) and in assay [1] (measured here: PEO4 Z-AUC) were 1.19 (inactive), 1.82 and 1.32, respectively.
